In PubChem BioAssay (NCI):
Compounds without any hit were thinned out: in the full panel of roughly 83,000, 20% have a hit.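 Activity criterion: percent growth below 10, measured after cells in 96-well plates were exposed to a single compound concentration for 48 hours.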 A number with no mark means an inactive call.

The compounds below were run on NCI/ADR-RES ovarian (assay: NCI-60 one-dose screen, 48 h (100 = growth as untreated, 0 = no growth, -100 = all killed)). Details: 10 µM unless noted.

Q: With CC12OC(CC(O)C1O)n1c3ccccc3c3c4c(c5c6ccccc6n2c5c31)C(=O)N(CCN1CCOCC1)C4=O (stereo not given) as the compound, how does the growth read?
A: The growth was 15.4%.

Q: For Cc1c(O)c(O)cc2c3c(oc12)CC(c1ccc2c(c1)OCO2)CC3=O (stereo not given), which growth is on record?
A: The growth was 90.3%.

Q: For N#CC1=C(N)Oc2c(sc3c(Br)cccc23)C1c1ccccn1 (stereo not given), which growth is on record?
A: The growth was 14.6%.

Q: Which growth does the source give for COc1cc2nc3cc([N+](=O)[O-])ccc3c(NCCNCC(C)(C)O)c2cc1OC here?
A: Its growth is 55%.

Q: Which growth does the source give for CCOc1ccccc1NC(=O)c1cc2ccccc2cc1O here?
A: Its growth is 28.7%.
